# Rows were chosen to be rich in hits. Some 3.7% of all compounds tested hit in one or more screens of this group.
# Tb PYK inh: T. brucei pyruvate kinase inhibition; Q57TT1; TbPYK enzyme, Kinase-Glo Plus ATP luminescence, 45 min; Potency, µM (series often up to 76.8 µM), inactives show at the highest dose activity, negative = inhibition, most hits filed as inhibitors; 0.12% of 410,000 active; AID 624173; also: nearly all actives have a fitted effect of over 50% in size
#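 Luminescence from Kinase-Glo Plus, added after a 45-minute room-temperature reaction, served as the end-point read-out. The enzyme and substrate were preincubated with compound before ADP (130 uM final) initiated turnover. Concentration-effect curves came from normalized qHTS data.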
# RE007 growth inh: less growth of the S. pombe RE007 Vpr strain; S. pombe RE007 Vpr strain, BacTiter-Glo ATP luminescence, 24 h; Potency, µM (titrated, usually from 92.2 µM), for inactives: top-dose activity change, negative = less growth, actives largely listed as inhibitors; 0.21% of 360,000 active; AID 651644; active = well fitted falling curve with a large enough effect; inconclusive = small, poorly fitted or top-dose-only effect; inactive = no such curve, though single readings can be large or run the other way; also: nearly all actives have a fitted effect of over 50% in size
#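 Fission yeast RE007 carrying one integrated HIV-1 vpr copy, seeded at OD 0.01 in PMG+AL medium with 23 nL pinned compound. Grown 24 h at 30 degrees; viability read by BacTiter-Glo luminescence after 5 min.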
# FMDV antiviral: antivirals against foot and mouth disease virus; AID 1159524; FMDV antiviral cell-based qHTS; Potency, µM (titrated, usually from 57.9 µM), for the others: top-dose activity change, negative = inhibition, hits mostly inhibitors; 1.2% of 410,000 active; calls by dose curve; tested in HEK293T cells; also: read-out not given here; nearly all actives have a fitted effect of over 45% in size
# Sm TGR inh: S. mansoni TGR enzyme inhibition; Potency, µM (top dose mostly 114 µM), for inactives: at the highest dose activity change, negative = inhibition, usual class: inhibitors; 3% of 360,000 active; purified TGR, DTNB reduction, TNB absorbance 405 nm; AID 485364; also: nearly all actives have a fitted effect of over 60% in size
#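 TGR 20 nM + NADPH 100 uM (dispensed conc.), cpd preinc 15 min RT; start with NADPH (500 uM addition) then DTNB (15 mM addition). Kinetic TNB absorbance, 405 nm filter. Four-parameter Hill fit across titration.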
# Starred values were filed as active, the others as inactive; ? = inconclusive; / = no result shown; ! = repeats disagree; [ ] = dose if it differs, or a comment. Unless noted, calls follow the shape of the dose curve; as a rule, active = well fitted curve in the direction sought with a large enough effect; inconclusive = small, poorly fitted or top-dose-only effect, or another doubt; inactive = no such curve, though single readings can be large; an effect the other way counts as inactive or inconclusive. % is scaled to controls: 0 for no effect and ±100 for the full control effect; potency is read from the fitted curve at half-maximal effect.
SMILES,Tb PYK inh,RE007 growth inh,FMDV antiviral,Sm TGR inh
COc1ccc(NC(=O)CCNS(=O)(=O)c2cccc(C(C)=O)c2)cc1S(N)(=O)=O,1%,2%,14%,1%
COC(=O)C1=C(C)N(Cc2ccccc2)C(=O)/C1=C\c1ccco1,-8%,8%,-19%,8.9µM*
CN(C)S(=O)(=O)c1cc(NC(=O)CN2CCc3ccccc32)ccc1Cl,-7%,3%,0%,45µM*
CC(=O)N1CCC2(CC1)C(C#N)=C(N)OC1=C2C(=O)CC(C)(C)C1,4%,-1%,-2%,-8%
CCN(CC)S(=O)(=O)c1cccc(NC(=O)c2ccc(Br)cc2)c1,3%,1%,25µM*,5%
CN1C(=O)C(Cc2cccc3ccccc23)C(=O)N(C)C1=O,-1%,-13%,-11%,14µM*
O=C(c1cn(C2CCCN(Cc3cc(Cl)ccc3O)C2)nn1)N1CCCCC1 (stereo not drawn),/,/,-14%,/
c1cc(NC2CC2)nc(-c2ccoc2)n1,/,/,26%,/
Cc1cc(NS(=O)(=O)c2ccc(NC(=S)NC(=O)c3cccnc3)cc2)no1,3%,?,10%,0%
N#CC1(c2ccccc2)CCC(=NNS(=O)(=O)c2ccccc2)CC1 (stereo not drawn),-2%,19%,4%,40µM*
CC(C)n1c(=NC(=O)c2ccco2)c(C#N)cc2c(=O)n3ccccc3cc21,-8%,-4%,-7%,45µM*
CCc1c(C)nc2ncnn2c1NCCc1ccccc1,2%,6%,?,12%
CNc1oc(Cc2cccc3ccccc23)nc1C#N,3%,13%,-10%,-23%
CN(C(=O)/C=C/c1ccco1)c1ccccc1C(=O)O,-15%,0%,16%,3.5µM*
CCOC(=O)C(CCc1ccccc1)NC(C)C(=O)N1CCCC1C(=O)O (stereo not drawn),/,/,-7%,/
Cc1ccc(CN(C(=O)COc2ccccc2Cl)c2ccccn2)o1,-22%,/,66%,40µM*
C/C(=N\N1CCN(C2c3ccccc3-c3ccccc32)CC1)c1ccncc1,0%,-5%,13µM*,11%
Cn1c(C(=O)N2CCCC(C(=O)NCc3ccc4c(c3)OCO4)C2)cc2sccc21 (stereo not drawn),-5%,-4%,0%,-6%
COc1ccc(NC(=O)CSc2nnc(-c3cccc(O)c3)o2)cc1,1%,5%,15%,2%
CCCn1c(=S)[nH]c2cc(C(=O)N3CCCC(C(=O)OCC)C3)ccc2c1=O (stereo not drawn),-18%,21%,18µM*,1%
N/C(=N\S(=O)(=O)c1ccccc1)c1ccc([N+](=O)[O-])cc1,-7%,-13%,1%,13µM*
COc1ccc(N(C)C(=O)c2cc(S(=O)(=O)N3CCc4ccccc43)cn2C)c(OC)c1,-6%,/,-19%,-12%
Cc1ccc([C@@H]2C3COCC=C3C(C#N)=C(N)C2(C#N)C#N)o1 (stereo partly drawn),?,-4%,-8%,35µM*
COc1cccc(-c2nc(CS(=O)CC(=O)N3CCC4(CC3)OCCO4)c(C)o2)c1 (stereo not drawn),-7%,1%,-4%,5µM*
CC(C)=CCC1=C(OCC(=O)O)C(=O)c2ccccc2C1=O,-9%,?,?,10µM*
SMILES,Tb PYK inh,RE007 growth inh,FMDV antiviral,Sm TGR inh
CC(C)Oc1ccc(C(=O)CCN2CCOCC2)cc1,-15%,?,-15%,/
CCc1nnc(NC(=O)c2nc(S(=O)(=O)Cc3cccc(C)c3)ncc2Cl)s1,-10%,-17%,4.5µM*,16µM*
COCc1ccc(C(=O)N2CCCC(C(=O)c3ccc(Cl)cc3C)C2)o1 (stereo not drawn),0%,-4%,-24%,32µM*
CCOC(=O)c1ccc(N2C(=O)c3[nH]nc(-c4ccc(C)cc4)c3C2c2ccc(O)cc2)cc1 (stereo not drawn),-2%,/,32µM*,2%
COC(=O)c1ccc(Nc2nnc(-c3ccc(C)c(S(=O)(=O)N4CCN(C)CC4)c3)c3ccccc23)cc1,-6%,/,12%,1%
COC(=O)c1nc(NC(=O)C(C)(C)C)n[nH]1,2%,-6%,/,32µM*
O=C(NC1=C(Nc2ccc(Cl)cc2)C(=O)c2ccccc2C1=O)c1ccccc1,?,?,-17%,6.3µM*
Cn1c(=O)c2cc(S(=O)(=O)NC(Cc3ccccc3)C(=O)NCc3ccco3)ccc2n(C)c1=O (stereo not drawn),-6%,-1%,6%,40µM*
COc1cc(-c2nnc(SCC(=O)N(C)C3CCCCC3)o2)cc(OC)c1OC,-1%,/,0%,-8%
O=C(CCn1ccc2cc(S(=O)(=O)N3CCCC3)ccc21)NCc1cccc(Br)c1,-1%,/,-1%,8%
COc1ccc(NC(=O)Cn2c(=O)n(CCCC(=O)NCc3ccccc3Cl)c(=O)c3ccccc32)c(OC)c1,-1%,/,-4%,3%
Cc1occc1-c1nnc(SCC(=O)c2ccc(Cl)cc2)n1C,-8%,-5%,-7%,40µM*
CCc1ccc(NC(=O)C2CCC(CNS(=O)(=O)c3ccc4c(c3)CC(C)N4C(C)=O)CC2)cc1 (stereo not drawn),5%,/,18µM*,-4%
COc1ccc(NC(=O)c2cc(OCCCN(C)C)nn2Cc2ccccc2)cc1,/,/,-8%,/
CCCOc1cccc(C(=O)NC(=S)Nc2ccccc2)c1,-9%,-9%,31%,?
CCOC(=O)N1C(=O)[C@@](CC)(c2ccccc2)N1C(=O)OCC,-10%,7%,35µM*,?
COc1ccc(CN2CCc3c(c(=O)n4ncc(C(=O)N5CCN(c6ccccc6OC)CC5)c4n3C)C2)cc1,-11%,/,?,0%
CC(=O)OCC(=O)[C@@]1(O)CCC2C3CCC4=CC(=O)CC[C@]4(C)C3=CC[C@@]21C (stereo partly drawn),0%,/,/,/
C/C=C(\C)C(=O)NCCN1C2=NC[C@H](C(C)C)N2C[C@@H]1Cc1ccc(OC)cc1,0%,-1%,-5%,0%
COc1cccc(-c2cnc(-c3ccncc3)nc2C2CCN(C(=O)Cc3csc(C)n3)CC2)c1,/,/,-17%,/
CC(C)=CCC/C(C)=C/CC/C(C)=C/CC/C(C)=C/CC1=C(C)C(=O)c2ccccc2C1=O,3%,-5%[18.4 µM],?,32µM*
CN(C)c1ccc(/C=N/Nc2cccc(C(=O)O)c2)cc1,-13%,20%,4µM*,-34%
Cc1cc(C)nc(SCc2ccc(C(=O)N/N=C/c3ccco3)cc2)n1,-19%,10%,40%,32µM*
CCN1C(=O)[C@H]2[C@@H](c3ccc(-c4cccc(Cl)c4)c(OC)c3)N[C@@](Cc3ccccc3)(C(=O)OC)[C@H]2C1=O,0%,2%,-22%,28µM*
C#CCNC(=O)C1=C[C@H](c2cn(C(C)=O)c3ccccc23)C[C@H](OCc2ccc(CO)cc2)O1,-6%,-6%,?,?
SMILES,Tb PYK inh,RE007 growth inh,FMDV antiviral,Sm TGR inh
Cc1ccc(Cn2c(C(=O)NCCCN3CCOCC3)cc3sccc32)cc1,0%,-17%,0%,-16%
Cc1ccc(Sc2ccc(NC(=O)CCl)cc2)c(C)c1,-6%,-23%,32µM*,?
Cc1cc(C)cc(NC(=O)C(=O)NCC(c2cccnc2)N2CCOCC2)c1 (stereo not drawn),4%,/,-1%,-12%
c1ccc(CNc2ncnc3scc(-c4cccs4)c23)nc1,-3%,5%,16µM*,6%[57.1 µM]
NC(=O)C1CCCN(Cc2ccc3c(c2)CN(Cc2cn[nH]c2-c2ccc(F)cc2)CCO3)C1 (stereo not drawn),/,/,-7%,/
COc1cccc(OC)c1NC(=O)Cn1nc(-c2ccc3c(c2)OCCO3)ccc1=O,-3%,-1%,-4%,0%
